Some test systems named below: HCT-15 colon; HT29 colon; SNB-75 CNS; SNB-19 CNS; U251 CNS; PC-3 prostate; SK-MEL-5 melanoma; UACC-62 melanoma; LOX IMVI melanoma; SK-MEL-28 melanoma; SK-MEL-2 melanoma; EKVX NSCLC; SN12C renal; UO-31 renal; TK-10 renal; ACHN renal; CAKI-1 renal; CCRF-CEM leukemia; MOLT-4 leukemia.
Holding throughout (assay): NCI-60 one-dose screen, 48 h (100 = growth as untreated, 0 = no growth, -100 = all killed)
Settings in all cases: 10 µM unless noted

About 83,000 compounds went through this panel and 20% of them were active in at least one assay; those are over-represented in the sample as a whole.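 Single-concentration screen, 48 h exposure, 96-well plates. Endpoint: percent growth. Below 10 = active.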 A number with no mark means an inactive call. Calls of active or inactive are those of the source.

Six compounds from PubChem BioAssay (NCI) can be followed below.

On to `O=C(CCN1CCCC1)Nc1ccc2c(Nc3ccc(Br)cc3)c3ccccc3nc2c1`, for which the growth with HCT-15 colon is -73.9% (active); in the assay on HT29 colon, 1.67% (active); with SNB-75 CNS it was 37.3%; in the assay with SNB-19 CNS, -0.557% (active); in the assay with U251 CNS it was -51% (active); with PC-3 prostate it was 4.09% (active). The growth with SK-MEL-5 melanoma was 31.7%; in the assay with UACC-62 melanoma it was 77.8%; in the assay with LOX IMVI melanoma it was -92.4% (active); with SK-MEL-28 melanoma it was -28.6% (active); with SK-MEL-2 melanoma it was 97.1%; in the assay with EKVX NSCLC, 59.5%. The growth was 30% in the assay with SN12C renal; -96.8% (active) with UO-31 renal; -36.1% (active) with TK-10 renal; 29.4% in the assay with ACHN renal; 15.3% with CAKI-1 renal; -15.6% (active) in the assay with CCRF-CEM leukemia. Further, the growth in the assay on MOLT-4 leukemia was -33.8% (active).

As to `COc1ccc(C(=O)Nc2cccc(C3CCc4c(cc(OC)c(OC)c4OC)O3)c2)cc1` (centres undefined), the growth in the assay on HCT-15 colon is 30.2%; in the assay on HT29 colon, 17.6%; in the assay with SNB-75 CNS it was 26.3%; with SNB-19 CNS it was 53.3%; in the assay on U251 CNS, 36.4%; in the assay on PC-3 prostate, 49.3%. Moreover, the growth in the assay on SK-MEL-5 melanoma was 60.2%; in the assay on UACC-62 melanoma, 38.7%; with LOX IMVI melanoma, 50.3%; in the assay on SK-MEL-28 melanoma, 61.4%; in the assay with SK-MEL-2 melanoma, 37.9%; in the assay on EKVX NSCLC it was 54.7%. In addition, the growth in the assay with SN12C renal was 69.6%; in the assay on UO-31 renal, 53.9%; in the assay with TK-10 renal, 80.8%; in the assay on ACHN renal, 68.9%; in the assay on CAKI-1 renal, 54.3%; with CCRF-CEM leukemia, 36.5%. Also, the growth with MOLT-4 leukemia was 22.5%.

On to `Cc1ccc(CNc2c3ccccc3nc3cc(NC(=O)CCN4CCCC4)ccc23)cc1`, for which the growth in the assay on HCT-15 colon is 7.15% (active); in the assay on HT29 colon it was 0.938% (active); in the assay with SNB-75 CNS, 4.1% (active); in the assay on SNB-19 CNS it was 17.8%; with U251 CNS, -55.3% (active); with PC-3 prostate, -0.231% (active). The growth is 42.3% in the assay with SK-MEL-5 melanoma; 36.1% in the assay on UACC-62 melanoma; -86.4% (active) in the assay on LOX IMVI melanoma; 53.6% in the assay with SK-MEL-28 melanoma; 40.2% in the assay on SK-MEL-2 melanoma; 39.3% in the assay on EKVX NSCLC. Moreover, the growth was 2.87% (active) in the assay with SN12C renal; 3.83% (active) in the assay on UO-31 renal; -20% (active) in the assay on TK-10 renal; 12.3% in the assay on ACHN renal; 7.04% (active) in the assay on CAKI-1 renal; -31.5% (active) with CCRF-CEM leukemia. For the same compound, the growth in the assay with MOLT-4 leukemia is -33.5% (active).

Turning to `CC(=O)c1ccc(NS(=O)(=O)c2cccc(C(=O)Nc3ccc(Br)cc3)c2)cc1`, the growth with HCT-15 colon was 68.2% [25 µM]; in the assay with HT29 colon, 87.4% [25 µM]; in the assay on SNB-75 CNS it was 78.3% [25 µM]; in the assay with SNB-19 CNS, 60.4% [25 µM]; in the assay on U251 CNS it was 70.8% [25 µM]; in the assay on PC-3 prostate, 60.4% [25 µM]. Moreover, the growth in the assay on SK-MEL-5 melanoma was -19.8% [25 µM] (active); with UACC-62 melanoma, 26.5% [25 µM]; with LOX IMVI melanoma, 62.7% [25 µM]; in the assay on SK-MEL-28 melanoma, 77.9% [25 µM]; with SK-MEL-2 melanoma, 41% [25 µM]; in the assay on EKVX NSCLC, 34.2% [25 µM]. In addition, the growth in the assay on SN12C renal is 64.7% [25 µM]; in the assay with UO-31 renal, 53.8% [25 µM]; in the assay with TK-10 renal, 91.3% [25 µM]; in the assay on ACHN renal, 73.3% [25 µM]; in the assay on CAKI-1 renal it was 52.8% [25 µM]; in the assay on CCRF-CEM leukemia, 61.6% [25 µM]. Besides, the growth in the assay with MOLT-4 leukemia was 53.7% [25 µM].

As to `NC1=NN=C(N)C1=Cc1cc2ccccc2n2nnnc12`, the growth in the assay with HCT-15 colon is 104%; in the assay with HT29 colon, 104%; with SNB-75 CNS, 94.3%; with SNB-19 CNS, 95.8%; in the assay with U251 CNS, 89%; with PC-3 prostate, 86.6%. The growth in the assay on SK-MEL-5 melanoma is 101%; with UACC-62 melanoma, 93.2%; with LOX IMVI melanoma, 85.1%; in the assay with SK-MEL-28 melanoma, 116%; in the assay on SK-MEL-2 melanoma it was 102%; in the assay with EKVX NSCLC it was 77%. Besides, the growth is 97.9% in the assay with SN12C renal; 77.1% in the assay with UO-31 renal; 114% with TK-10 renal; 102% with ACHN renal; 91.1% in the assay with CAKI-1 renal; 97.5% in the assay with CCRF-CEM leukemia. The growth in the assay with MOLT-4 leukemia is 94.6%.

In the case of `CC(=O)Nc1ccc(-n2cnc3cc(-c4ccc(OCCN5CCCCC5)cc4)ccc32)cc1`, the growth was 43.6% in the assay on HCT-15 colon; 2.12% (active) with HT29 colon; 88.2% in the assay on SNB-75 CNS; 88% in the assay with SNB-19 CNS; 44% in the assay on U251 CNS; 64.3% in the assay with PC-3 prostate. For the same compound, the growth is 79% in the assay on SK-MEL-5 melanoma; 120% with UACC-62 melanoma; 86.8% with LOX IMVI melanoma; 107% with SK-MEL-28 melanoma; 119% in the assay with SK-MEL-2 melanoma; 97.9% in the assay with EKVX NSCLC. In addition, the growth was 67.1% in the assay with SN12C renal; 56.3% in the assay with UO-31 renal; 146% in the assay on TK-10 renal; 76.8% with ACHN renal; 84.2% with CAKI-1 renal; 54.8% in the assay with CCRF-CEM leukemia. The growth in the assay with MOLT-4 leukemia was 73.1%.
